# Measurements from the supplement of paper PMC10849652.
# Of roughly 7,900 targets only a part is listed; those with a hit were picked by preference. About 0.6% of all pairs of compound and target were hits. A number with no mark means an inactive call.
# What was measured:
# Test in all cases: log2 fold change, soluble protein after heating vs DMSO (PISA); higher = thermal stabilisation; K562 cells, 10 uM, 30 min; active = over 0.2 and 3.5 SD of the protein, either way, in both replicates (recomputed)
# [1] = compound: CS(=O)(=O)c1ccc(-c2cnc(N)c(C(=O)Nc3ccccc3)n2)cc1
# Method in brief: (§1)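 K562 cells (2×10^6 cells/mL) were treated with 10 μM compound for 30 min, and aliquots were heated for 3 min over 48°C-58°C. Pooled aliquots were extracted in PBS with 0.5% NP-40 at 4°C, and the supernatant after 21,000xg for 90 min was measured by TMTpro 16plex LC-MS/MS with channel sums equalised. Reported thermal stability, relative to control samples and from duplicates, is a log2 fold change.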
# [2] = compound: C[C@@H](Oc1cc(-c2cnn(C3CCNCC3)c2)cnc1N)c1c(Cl)ccc(F)c1Cl [crizotinib]
# Method in brief: as §1
# [3] = compound: C[C@@H]1COCCN1C2=NC(=NC(=C2)C3(CC3)S(=O)(=O)C)C4=C5C=CNC5=CC=C4
# Method in brief: as §1
# [4] = compound: C[C@H](C1=CC=C(C=C1)C(=O)NC2=C3C=CNC3=NC=C2)N
# Method in brief: as §1
# [5] = compound: C[C@H](Nc1ncnc2nc[nH]c12)c1cc2cccc(Cl)c2c(=O)n1-c1ccccc1 [duvelisib]
# Method in brief: as §1
# [6] = compound: Cc1cc(Nc2cc(CN3CCOCC3)c3nc(C)c(Cc4ccc(Cl)cc4F)n3n2)n[nH]1 [gandotinib]
# Method in brief: as §1
# [7] = compound: Cc1cc(Nc2cc(N3CCN(C)CC3)nc(Sc3ccc(NC(=O)C4CC4)cc3)n2)n[nH]1 [tozasertib]
# Method in brief: as §1
# [8] = compound: Cc1cc(SCc2sc(-c3ccc(C(F)(F)F)cc3)nc2C)ccc1OCC(=O)O
# Method in brief: as §1
# [9] = compound: Cc1ccc(-n2nc(C(C)(C)C)cc2NC(=O)Nc2ccc(OCCN3CCOCC3)c3ccccc23)cc1 [doramapimod]
# Method in brief: as §1
# [10] = compound: Cc1ccc(C(=O)N(CCCN)[C@@H](c2nc3cc(Cl)ccc3c(=O)n2Cc2ccccc2)C(C)C)cc1 [ispinesib]
# Method in brief: as §1
# Chain of UniProt Q9H4L5 (Q9H4L5 whole entry, looked up): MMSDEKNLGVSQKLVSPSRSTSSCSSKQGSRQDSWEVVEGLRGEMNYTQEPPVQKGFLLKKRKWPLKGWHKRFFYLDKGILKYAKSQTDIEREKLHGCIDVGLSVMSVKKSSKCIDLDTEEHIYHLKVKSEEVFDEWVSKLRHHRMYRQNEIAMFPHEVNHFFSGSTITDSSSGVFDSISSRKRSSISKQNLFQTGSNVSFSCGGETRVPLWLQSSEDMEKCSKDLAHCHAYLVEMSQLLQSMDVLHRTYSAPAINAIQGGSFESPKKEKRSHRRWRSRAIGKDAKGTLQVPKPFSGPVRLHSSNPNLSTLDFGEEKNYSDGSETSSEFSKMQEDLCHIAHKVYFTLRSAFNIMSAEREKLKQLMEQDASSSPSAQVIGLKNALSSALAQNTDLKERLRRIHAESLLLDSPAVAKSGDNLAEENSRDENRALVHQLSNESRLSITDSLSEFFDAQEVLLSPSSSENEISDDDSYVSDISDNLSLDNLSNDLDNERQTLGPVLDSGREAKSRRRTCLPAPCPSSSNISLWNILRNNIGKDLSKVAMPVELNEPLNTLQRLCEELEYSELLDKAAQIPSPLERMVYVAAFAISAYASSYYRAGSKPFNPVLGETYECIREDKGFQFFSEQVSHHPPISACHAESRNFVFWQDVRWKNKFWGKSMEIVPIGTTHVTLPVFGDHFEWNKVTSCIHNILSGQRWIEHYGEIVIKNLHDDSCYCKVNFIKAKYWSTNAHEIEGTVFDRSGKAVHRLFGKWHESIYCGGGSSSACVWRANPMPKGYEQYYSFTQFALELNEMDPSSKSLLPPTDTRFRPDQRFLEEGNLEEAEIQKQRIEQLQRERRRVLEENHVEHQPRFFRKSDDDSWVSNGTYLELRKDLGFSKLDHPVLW
# Chain of UniProt Q9Y6R0 (Q9Y6R0 whole entry, looked up): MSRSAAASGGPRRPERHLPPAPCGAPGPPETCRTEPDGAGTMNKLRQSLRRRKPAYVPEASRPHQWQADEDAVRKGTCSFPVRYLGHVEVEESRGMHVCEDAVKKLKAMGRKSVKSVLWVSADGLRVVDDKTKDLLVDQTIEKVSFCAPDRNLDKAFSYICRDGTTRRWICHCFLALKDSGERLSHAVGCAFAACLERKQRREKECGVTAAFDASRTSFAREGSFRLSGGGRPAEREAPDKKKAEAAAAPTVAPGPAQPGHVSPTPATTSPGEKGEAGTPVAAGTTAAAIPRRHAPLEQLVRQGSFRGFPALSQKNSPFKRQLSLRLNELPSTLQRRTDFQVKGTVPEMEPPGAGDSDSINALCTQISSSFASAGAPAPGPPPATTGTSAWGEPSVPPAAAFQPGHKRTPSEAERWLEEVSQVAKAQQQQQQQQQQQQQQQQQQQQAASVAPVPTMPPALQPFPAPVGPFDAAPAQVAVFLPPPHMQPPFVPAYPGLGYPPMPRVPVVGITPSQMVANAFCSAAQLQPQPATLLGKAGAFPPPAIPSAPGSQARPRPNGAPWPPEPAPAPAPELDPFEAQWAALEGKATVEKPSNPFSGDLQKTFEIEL
# Chain of UniProt Q8WUY8 (Q8WUY8 whole entry, looked up): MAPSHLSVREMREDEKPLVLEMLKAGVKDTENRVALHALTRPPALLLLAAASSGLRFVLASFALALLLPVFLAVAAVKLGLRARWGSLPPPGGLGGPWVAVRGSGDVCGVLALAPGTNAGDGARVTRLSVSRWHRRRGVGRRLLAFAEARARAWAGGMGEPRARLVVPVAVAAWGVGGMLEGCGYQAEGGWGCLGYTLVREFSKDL
# Chain of UniProt Q99549 (Q99549 whole entry, looked up): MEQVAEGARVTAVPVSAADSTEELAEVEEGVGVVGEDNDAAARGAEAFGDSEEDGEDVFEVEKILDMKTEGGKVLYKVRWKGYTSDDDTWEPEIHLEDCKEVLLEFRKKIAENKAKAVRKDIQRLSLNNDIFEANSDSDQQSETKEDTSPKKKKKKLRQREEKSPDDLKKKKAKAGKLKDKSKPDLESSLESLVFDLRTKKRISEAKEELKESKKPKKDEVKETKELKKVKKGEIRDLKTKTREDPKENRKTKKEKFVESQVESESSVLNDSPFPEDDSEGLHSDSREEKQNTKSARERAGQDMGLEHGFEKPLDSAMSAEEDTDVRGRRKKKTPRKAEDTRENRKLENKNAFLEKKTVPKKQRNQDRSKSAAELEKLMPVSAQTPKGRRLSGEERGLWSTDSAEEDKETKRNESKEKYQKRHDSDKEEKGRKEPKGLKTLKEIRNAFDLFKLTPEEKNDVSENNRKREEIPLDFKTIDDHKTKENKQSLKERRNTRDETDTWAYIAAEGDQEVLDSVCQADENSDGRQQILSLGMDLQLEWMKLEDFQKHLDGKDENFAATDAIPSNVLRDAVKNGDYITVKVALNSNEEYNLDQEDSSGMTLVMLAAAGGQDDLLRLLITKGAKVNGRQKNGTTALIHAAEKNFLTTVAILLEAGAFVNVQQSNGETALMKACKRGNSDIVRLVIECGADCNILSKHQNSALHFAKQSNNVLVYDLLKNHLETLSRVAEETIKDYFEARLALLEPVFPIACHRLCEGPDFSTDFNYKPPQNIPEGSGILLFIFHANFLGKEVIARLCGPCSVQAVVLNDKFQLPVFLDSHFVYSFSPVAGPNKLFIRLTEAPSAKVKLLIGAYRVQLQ
# Chain of UniProt P52701 (P52701 whole entry, looked up): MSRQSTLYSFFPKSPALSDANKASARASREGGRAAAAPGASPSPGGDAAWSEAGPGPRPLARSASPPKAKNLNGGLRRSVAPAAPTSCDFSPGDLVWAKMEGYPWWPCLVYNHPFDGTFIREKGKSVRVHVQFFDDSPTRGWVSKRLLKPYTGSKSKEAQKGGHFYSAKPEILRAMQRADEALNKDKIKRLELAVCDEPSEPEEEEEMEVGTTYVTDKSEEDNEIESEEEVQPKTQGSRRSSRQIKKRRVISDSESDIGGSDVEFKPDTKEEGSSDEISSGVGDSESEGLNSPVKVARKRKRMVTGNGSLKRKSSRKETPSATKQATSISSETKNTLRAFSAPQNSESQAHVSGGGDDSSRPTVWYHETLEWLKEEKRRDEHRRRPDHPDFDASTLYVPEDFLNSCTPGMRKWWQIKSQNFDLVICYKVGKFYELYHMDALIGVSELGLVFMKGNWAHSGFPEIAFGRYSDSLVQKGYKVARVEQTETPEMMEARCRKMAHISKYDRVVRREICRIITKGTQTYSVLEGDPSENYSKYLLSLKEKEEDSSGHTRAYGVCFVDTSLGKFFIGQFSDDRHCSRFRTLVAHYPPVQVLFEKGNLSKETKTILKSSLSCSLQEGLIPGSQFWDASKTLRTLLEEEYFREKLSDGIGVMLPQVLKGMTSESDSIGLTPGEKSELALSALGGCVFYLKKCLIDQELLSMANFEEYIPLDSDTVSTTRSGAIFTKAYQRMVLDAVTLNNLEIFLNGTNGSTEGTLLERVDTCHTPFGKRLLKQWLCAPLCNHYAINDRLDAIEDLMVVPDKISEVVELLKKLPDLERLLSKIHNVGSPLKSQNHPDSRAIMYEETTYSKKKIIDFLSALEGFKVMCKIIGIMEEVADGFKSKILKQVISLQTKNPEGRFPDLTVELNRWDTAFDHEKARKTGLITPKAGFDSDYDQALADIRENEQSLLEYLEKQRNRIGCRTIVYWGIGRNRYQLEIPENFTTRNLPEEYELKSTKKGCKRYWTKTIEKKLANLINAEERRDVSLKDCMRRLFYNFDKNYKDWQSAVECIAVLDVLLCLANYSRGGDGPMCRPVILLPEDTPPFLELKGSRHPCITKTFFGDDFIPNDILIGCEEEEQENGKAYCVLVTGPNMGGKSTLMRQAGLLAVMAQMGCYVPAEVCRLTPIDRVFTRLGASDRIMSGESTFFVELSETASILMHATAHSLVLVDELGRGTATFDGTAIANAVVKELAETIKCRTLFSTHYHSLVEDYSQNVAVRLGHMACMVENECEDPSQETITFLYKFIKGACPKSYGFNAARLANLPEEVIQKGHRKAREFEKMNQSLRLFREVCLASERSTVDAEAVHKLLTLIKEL
# Chain of UniProt Q9ULX3 (Q9ULX3 whole entry, looked up): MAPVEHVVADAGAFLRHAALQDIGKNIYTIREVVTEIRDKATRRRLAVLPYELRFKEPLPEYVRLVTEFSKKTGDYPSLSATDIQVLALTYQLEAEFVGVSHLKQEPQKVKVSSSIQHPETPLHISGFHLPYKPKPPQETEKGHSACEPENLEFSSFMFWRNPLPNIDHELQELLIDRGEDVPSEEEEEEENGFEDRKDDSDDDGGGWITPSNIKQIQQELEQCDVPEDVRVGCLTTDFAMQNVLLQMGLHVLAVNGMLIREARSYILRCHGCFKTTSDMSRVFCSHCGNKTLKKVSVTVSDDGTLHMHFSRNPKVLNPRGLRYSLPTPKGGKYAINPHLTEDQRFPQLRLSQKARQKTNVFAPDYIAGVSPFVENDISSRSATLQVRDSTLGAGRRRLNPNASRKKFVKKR
# Chain of UniProt Q68DK7 (Q68DK7 whole entry, looked up): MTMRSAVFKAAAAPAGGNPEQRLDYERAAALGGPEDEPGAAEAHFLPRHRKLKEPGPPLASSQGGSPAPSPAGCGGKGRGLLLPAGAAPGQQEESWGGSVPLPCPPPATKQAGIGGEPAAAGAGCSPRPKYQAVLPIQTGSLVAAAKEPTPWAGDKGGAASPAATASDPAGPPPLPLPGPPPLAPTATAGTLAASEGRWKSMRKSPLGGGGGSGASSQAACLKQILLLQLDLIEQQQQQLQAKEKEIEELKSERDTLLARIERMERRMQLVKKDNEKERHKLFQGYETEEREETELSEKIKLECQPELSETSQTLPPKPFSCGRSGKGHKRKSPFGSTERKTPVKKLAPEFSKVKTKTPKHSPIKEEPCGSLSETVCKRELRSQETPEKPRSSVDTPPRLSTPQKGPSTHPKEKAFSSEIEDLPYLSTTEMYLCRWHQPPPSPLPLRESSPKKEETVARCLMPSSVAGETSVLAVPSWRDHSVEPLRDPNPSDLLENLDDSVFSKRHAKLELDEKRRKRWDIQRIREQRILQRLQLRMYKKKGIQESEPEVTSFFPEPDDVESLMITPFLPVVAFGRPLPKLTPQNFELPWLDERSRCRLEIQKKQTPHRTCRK
# Chain of UniProt O75438 (O75438 whole entry, looked up): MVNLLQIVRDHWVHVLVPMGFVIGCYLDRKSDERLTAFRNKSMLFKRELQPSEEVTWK
Target,log2 fold change [1],log2 fold change [2],log2 fold change [3],log2 fold change [4],log2 fold change [5],log2 fold change [6],log2 fold change [7],log2 fold change [8],log2 fold change [9],log2 fold change [10]
NUDT16 (UniProt Q96DE0),0.054,0.052,0.042,-0.169,0.045,0.063,-0.011,0,-0.034,0.067
NOB1 (UniProt Q9ULX3),0.012,-0.142,-0.033,0.15,-0.046,0.019,-0.067,0.113,0,-0.038
MTHFD1 (UniProt P11586),0.101,-0.15,0.107,-0.003,0.016,-0.077,-0.054,0.054,-0.053,-0.021
NOP56 (UniProt O00567),-0.101,-0.103,-0.338,0.285,-0.022,0.064,-0.043,0,0.178,0.162
OSTC (UniProt Q9NRP0),0.044,-0.047,0.132,-0.089,0.041,-0.112,-0.001,-0.042,0.028,-0.117
NDUFA6 (UniProt P56556),0.012,-0.044,0.172,-0.078,0.017,-0.22,-0.009,0.098,-0.004,0
NUP160 (UniProt Q12769),0.017,-0.014,0.034,-0.027,0.024,-0.06,0.078,0.007,0.019,0.044
MRPS25 (UniProt P82663),-0.018,-0.082,-0.103,0.165,0.009,-0.109,0.017,0.121,-0.083,-0.438 (active)
NUMBL (UniProt Q9Y6R0),0.13,-0.021,0.056,0.044,0.07,-0.025,–,0.108,0.109,-0.187
NDUFS4 (UniProt O43181),-0.035,-0.089,-0.027,0.086,-0.086,0.164,-0.098,-0.058,0.018,-0.216
MSL1 (UniProt Q68DK7),0.092,0,0.049,–,0.195,0.31,–,-0.162,-0.054,-0.078
MLST8 (UniProt Q9BVC4),-0.07,-0.12,0.014,0.089,0.067,–,0.006,0.079,0.042,–
ORC5 (UniProt O43913),0.166,-0.766 (active),–,0.008,0.074,-0.226,-0.007,0.135,-0.104,-0.152
NUP107 (UniProt P57740),0.101,-0.067,-0.083,-0.062,0.031,-0.229,0.028,0.093,0.11,-0.018
OSBPL3 (UniProt Q9H4L5),0.245,-0.017,-0.416,0.572,-0.098,–,0.198,0.063,0.189,-0.36
MND1 (UniProt Q9BWT6),0,-0.217,0.005,0.018,0.016,-0.076,-0.152,-0.024,0.009,-0.184
MT-ND1 (UniProt P03886),-0.011,-0.179,0.287,-0.039,0.241,–,0.105,-0.081,0.056,0.178
MSH6 (UniProt P52701),0.075,-0.427,0.152,-0.018,0.009,-0.196,0.099,0.185,-0.053,-0.087
MRPS21 (UniProt P82921),0.146,-0.128,0.07,0.209,0.155,–,0.004,0.16,0.037,-0.239
NDUFB8 (UniProt O95169),0.035,0.09,-0.015,-0.001,0.161,0.045,0.028,0.078,-0.057,0.123
MRPS16 (UniProt Q9Y3D3),0.061,0.014,0.028,0.159,–,-0.031,0.05,–,0.001,-0.266
NCK1 (UniProt P16333),-0.077,-0.449,0.171,0.162,-0.135,–,0.061,0.076,-0.008,-0.173
NPEPPS (UniProt P55786),0.019,-0.14,0.122,-0.039,0.063,-0.03,-0.066,-0.012,0.013,0.082
NCOA7 (UniProt Q8NI08),-0.003,-0.17,0.012,-0.034,0.091,-0.238 (active),-0.052,0.031,0.082,-0.037
NIPSNAP3B (UniProt Q9BS92),0.03,0.053,–,0.015,-0.18,0.082,-0.045,0.039,-0.102,–
MPHOSPH8 isoform 2 (UniProt Q99549),-0.068,-0.036,-0.05,0.045,-0.006,–,0.04,-0.018,0.059,0.18
NAT14 (UniProt Q8WUY8),0.006,-0.228,-0.019,-0.119,0.03,–,-0.063,0,-0.02,-0.418 (active)
NDUFB1 (UniProt O75438),0.06,0.019,0.105,0.044,–,-0.27,0.001,–,-0.044,–
MON1A (UniProt Q86VX9),0.049,-0.559 (active),0.057,–,-0.012,0.116,-0.111,0.011,0.045,-0.153
